# Experimental data reported in PubChem BioAssay AID652010 (The Scripps Research Institute Molecular Screening Center, 2013).
# The whole screen tested about 370,000 compounds, of which about 4,100 (1.1%) were called active.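 The calls were made as follows: active = inhibition above the mean over all tested compounds plus 3 SD (cut at about 3.6% in these data); inactive = the rest.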 The list comes from a sample in which actives are over-represented; it also holds similar structures and randomly drawn compounds.
# Assay: DAX1 (NR0B1) inhibitors on StAR promoter, primary screen, cell-based, luminescence, SF-1 (NR5A1), full-length DAX-1 (AID 652010);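 also: 0% = DAX-1 cells with DMSO and 100% = cells lacking DAX-1 with DMSO; higher inhibition means more luminescence from relief of DAX-1 repression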
# Details: HEK293T StAR-luciferase reporter, SF-1/DAX-1 repression relief; at 6.8 µM; hits give high values
row,Compound,inhibition
1,CCc1ccc2oc(-c3ccc(N)cc3)nc2c1,5.85% (active)
2,O=C(OC12CCCN(C1)/C(=C/c1cccnc1)C2)C1CCCC1 (centres undefined),-1.73% (inactive)
3,COC(=O)c1ccc(CN2C(=O)NC(c3ccccc3)(c3ccccc3)C2=O)o1,0.15% (inactive)
4,Cn1nc(C(C)(C)C)c(NC(=O)c2sccc2Cl)c1C(C)(C)C,-0.4% (inactive)
5,C/C(Cc1ccccc1)=N\NC(=O)CNC(=O)c1ccc2c(c1)OCCO2,0.38% (inactive)
6,CCN(CC)S(=O)(=O)c1cccc(NC(=O)c2ccc(S(=O)(=O)N3CCCC3)cc2)c1,-3.89% (inactive)
7,Cc1nc(NC(=O)c2ccc3c(c2)OCCO3)ccc1Br,12.7% (active)
8,Cc1ccccc1OCCC(=O)OCC(=O)NCCc1ccc(S(N)(=O)=O)cc1,2.36% (inactive)
9,CCCC[C@H]1C2CC(OC(=O)NCc3ccccc3)C(C2)[C@H]2CCCCN21 (some centres undefined),-0.27% (inactive)
10,CC(=O)C1=C(C)N(Cc2ccc(Cl)cc2)C(=S)NC1c1ccc(F)cc1 (centres undefined),0.31% (inactive)
11,COc1ccccc1CCC(=O)OCC(=O)N1CCN(S(=O)(=O)c2ccc(C)cc2C)CC1,4.53% (active)
12,CN(C)S(=O)(=O)c1cccc(C(=O)N/N=C\c2ccco2)c1,0.25% (inactive)
13,CCn1c2ccccc2c2cc(NC(=O)CSc3nnc(-c4ccccc4)n3-c3ccc(C)cc3)ccc21,-0.77% (inactive)
14,O=C(COC(=O)CNC(=O)c1ccccc1F)NCC(F)(F)F,-0.62% (inactive)
15,Cc1ccc(NC(=O)c2oc3ccccc3c2C)c([N+](=O)[O-])c1,0.06% (inactive)
16,COP(=O)(O)CNC(=O)OCc1ccccc1,-0.36% (inactive)
17,Cc1cc(N=Nc2ccc3ccccc3c2)ccc1O,4.24% (active)
18,O=S1(=O)c2c(cccc2N2CC[C@H](O)C2)O[C@@H]2CCN1C2,-0.61% (inactive)
19,COC(=O)[C@]12C[C@H](CC(=O)N3CCOCC3)C(=O)N(Cc3ccc(Cl)cc3Cl)C1=C[C@H](C(C)C)O[C@@H]2C1CC1,-0.52% (inactive)
20,O=C(CSc1nc2ccccc2s1)NN=Cc1ccc(O)cc1O,-0.65% (inactive)

row,Compound,inhibition
1,COc1ccc(C(=O)COC(=O)CN2C(=O)C3CC=CCC3C2=O)c(OC)c1 (centres undefined),1.03% (inactive)
2,CC(C)(C)NS(=O)(=O)c1ccc(NC(=O)C2CCCO2)cc1 (centres undefined),-0.07% (inactive)
3,O=C(NCCC1=CCCCC1)C1CCN(S(=O)(=O)c2ccc(Cl)s2)CC1,0.02% (inactive)
4,CC(C)c1ccc(Nc2ncccc2C#N)cc1,5.5% (active)
5,O=C(Cn1cnc([N+](=O)[O-])n1)NCCc1ccccc1,-0.33% (inactive)
6,Cc1cccc(NC(=O)/C=C/c2ccc3c(c2)OCO3)n1,5.26% (active)
7,O=C(CSc1nnc(-c2cccc(Cl)c2)n1Cc1ccco1)Nc1ccc(OCc2ccccc2)cc1,-2.28% (inactive)
8,O=C(O)c1ccc(N/N=C/c2cn(-c3ccccc3)nc2-c2cccs2)cc1,6.23% (active)
9,Cc1ccsc1C(=O)NCCc1ccco1,4.3% (active)
10,O=C(NCc1cccs1)C1CCN(S(=O)(=O)c2ccccc2[N+](=O)[O-])CC1,0.71% (inactive)
11,CCOC(=O)c1nc(-c2ccc3c(c2)OCO3)[nH]c1C,2.3% (inactive)
12,COc1cc(OC)c(C(=O)NNC(=O)c2ccc(NS(=O)(=O)c3cccs3)cc2)cc1OC,4.51% (active)
13,COC(=O)[C@@]12CCCCC3=C1N(CCC3)C(=O)[C@H]2CC(=O)NCc1cccc2ccccc12,-0.9% (inactive)
14,Cc1c(C(=O)Nc2ccccn2)oc2ccc(Br)cc12,8.27% (active)
15,COC(=O)c1cc2c(c3c4ccccc4n(S(=O)(=O)c4cccc(C)c4)c13)C(=O)N(Cc1ccccc1)C2,-1.85% (inactive)
16,Clc1ccc2nc(CSc3ccccc3)cn2c1,4.45% (active)
17,O=C(Nc1ccc2c(c1)OCCO2)C(C1CC1)N1CCC(Cc2ccccc2)CC1 (centres undefined),-0.46% (inactive)
18,COc1ccc(-c2ccc(CN3C(C(C)C)C(=O)N(Cc4cn(CC5CCCCC5)nn4)CCS3(=O)=O)cc2)cn1 (centres undefined),-0.19% (inactive)
19,Cc1sc2nc(COC(=O)C(NC(=O)c3ccc(Cl)cc3Cl)C(C)C)[nH]c(=O)c2c1C (centres undefined),-0.03% (inactive)
20,O=c1c2c(nc3cc(-c4cccc(Cl)c4)[nH]n13)CCCC2,13.9% (active)

row,Compound,inhibition
1,CC[C@]12c3[nH]c4cc(CCC(=O)N(C)C)ccc4c3CCN1C(=O)[C@@H](CC(=O)NCCCn1ccnc1)C[C@@H]2C(=O)N1CCN(C(=O)C2CC2)CC1,-0.23% (inactive)
2,CN1CCN(C(=O)c2ccc(NC(=O)c3ccc(Br)o3)cc2)CC1,0.03% (inactive)
3,O=C(NCc1ccc(F)cc1)c1cc(C2CCCCN2C(=O)c2ccccn2)on1 (centres undefined),-1.23% (inactive)
4,CC(C)CNc1cccc2c1S(=O)(=O)N(Cc1cn(Cc3ccccc3C(F)(F)F)nn1)Cc1ccccc1O2,0.13% (inactive)
5,COc1ccc(-n2c(COc3ccc(C)cc3)nnc2SCC(=O)Nc2ccc(Oc3ccccc3)cc2)cc1,-1.51% (inactive)
6,CN(CCO)c1cccc2c1S(=O)(=O)N(Cc1cn(Cc3ccc(C(F)(F)F)cc3)nn1)Cc1ccccc1O2,-1.1% (inactive)
7,N/C(=N\OC(=O)CC1CCCCC1)c1ccccc1,-0.16% (inactive)
8,CN(C)Cc1cn(-c2ccc(-c3noc4c3C(=O)N(CC(=O)N3CCOCC3)CC4)cc2)nn1,-0.33% (inactive)
9,Cc1ccccc1CN1CCCCC(NC(=O)c2cccc(C#N)c2)C1=O (centres undefined),-1.4% (inactive)
10,COc1ccc(NS(=O)(=O)c2ccc(C)c(C(=O)NCC(c3cccs3)N3CCOCC3)c2)cc1 (centres undefined),1.82% (inactive)
11,O=C(CCCCCn1c(=O)[nH]c2ccccc2c1=O)NCCc1c[nH]c2ccccc12,-0.81% (inactive)
12,O=C(NCC1(N2CCCCC2)CCCCC1)c1ccc(NS(=O)(=O)c2ccc(F)cc2)cc1,10.6% (active)
13,Cc1ccc2cc(/C=N/Nc3ccc(C(=O)O)cc3)c(Cl)nc2c1,4.23% (active)
14,Cc1ccc(-n2c(SCC(=O)Nc3ccc(S(=O)(=O)Nc4nccs4)cc3)nnc2-c2ccccn2)cc1,0.28% (inactive)
15,COc1ccc(C2C(C(C)=O)=C(O)C(=O)N2c2nccs2)cc1 (centres undefined),0.43% (inactive)
16,COc1cccc(C(=O)Nc2ccc3nc4n(c(=O)c3c2)CCCCC4)c1,-0.05% (inactive)
17,COc1ccc(C(=O)CSc2nnc(-c3cnccn3)n2-c2ccc(C)cc2)cc1,0.38% (inactive)
18,COc1ccc(NC(=O)CSCc2ccc([N+](=O)[O-])cc2)cc1OC,0.2% (inactive)
19,COc1cccc(CNC(=O)[C@H]2CCCN2C(=O)[C@H]2CCCN2C(=O)c2cc(F)cc(F)c2)c1,0.51% (inactive)
